This passage reports inhibition results from PubChem BioAssay AID687016 (The Scripps Research Institute Molecular Screening Center, 2013).

Each structure is given as a SMILES string. Hit rate of the full screen: of about 370,000 compounds, about 2,800 (0.76%) were called active. This excerpt belongs to a sample that is enriched for actives. A number with no mark means an inactive call. Rule as the data show it: active = inhibition above about 21%; inactive = the rest.

In the experiment the target is E3 ubiquitin-protein ligase UHRF1 (Homo sapiens) (UniProt Q96T88). Briefly: blockers of UHRF1 binding to methyl-oligo – biochemical, TR-FRET, human UHRF1, single concentration, counter-screen for MBD2 inhibitor project, primary screen (AID 687016).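 Also: UHRF1 SRA domain binding a hemimethylated CpG hairpin DNA probe; 0% = median of test compound wells and 100% = reference inhibitor.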 The conditions noted are these: UHRF1 binding to methylated oligo, at 4.4 µM, stronger effect = higher value. A general note: Time-resolved FRET reads energy transfer from a long-lived donor to a nearby acceptor.
E3 ubiquitin-protein ligase UHRF1 (Homo sapiens), sequence (Q96T88 whole entry, looked up, the tested form may be a part): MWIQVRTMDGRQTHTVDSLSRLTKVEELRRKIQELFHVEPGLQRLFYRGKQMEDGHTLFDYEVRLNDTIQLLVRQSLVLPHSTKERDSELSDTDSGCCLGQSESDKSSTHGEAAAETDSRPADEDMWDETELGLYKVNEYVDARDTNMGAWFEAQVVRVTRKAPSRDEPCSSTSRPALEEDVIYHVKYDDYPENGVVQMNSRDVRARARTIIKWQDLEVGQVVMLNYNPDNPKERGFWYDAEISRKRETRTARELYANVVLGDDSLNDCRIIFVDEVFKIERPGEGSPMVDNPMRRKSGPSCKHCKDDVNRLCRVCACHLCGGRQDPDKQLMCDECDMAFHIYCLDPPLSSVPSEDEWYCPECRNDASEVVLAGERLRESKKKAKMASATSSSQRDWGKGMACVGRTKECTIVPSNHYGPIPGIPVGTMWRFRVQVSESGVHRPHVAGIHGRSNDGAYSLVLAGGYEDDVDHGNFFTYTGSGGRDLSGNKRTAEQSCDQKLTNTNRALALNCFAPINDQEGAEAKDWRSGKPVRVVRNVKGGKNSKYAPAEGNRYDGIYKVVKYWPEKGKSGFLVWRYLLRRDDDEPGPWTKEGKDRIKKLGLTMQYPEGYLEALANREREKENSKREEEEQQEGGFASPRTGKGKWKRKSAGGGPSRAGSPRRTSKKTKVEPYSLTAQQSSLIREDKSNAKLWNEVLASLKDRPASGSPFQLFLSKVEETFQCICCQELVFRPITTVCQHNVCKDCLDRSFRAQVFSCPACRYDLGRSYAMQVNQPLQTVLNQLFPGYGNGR
In the case of `CC(CCN1CCC(C(O)(c2ccccc2)c2ccccc2)CC1)Oc1ccc(Cl)cc1` (stereo not drawn), the inhibition is 1.4%. Turning to `O=C(Nc1ccccc1C(=O)N1CCCCC1)c1ccco1`, the inhibition is 3.17%.

As to `COC(=O)c1cccc(Cn2ccc3ccc(-c4ccc5ccn(C(=O)C6CCCCC6)c5c4)cc32)c1`, the inhibition was -1.71%. With `CCOc1ccc(NC(=O)c2ccc(NC(=O)CN3C(=O)C(=O)N(CC(C)C)C3=O)cc2)cc1`, the inhibition is 3.55%. The result for `Cc1ccnc(SC2CC(=O)N(c3ccccc3)C2=O)n1` (stereo not drawn) reads -0.14%; that for `CCOC(=O)[C@]12CCCC3=C1N(CCC3)C(=O)[C@@H](CC(=O)NCc1cccs1)C2`, -1.06%; that for `O=C(COc1cccc(Cl)c1)NCc1ccccc1`, 36% (active).

In the case of `C[C@@H](NC(=O)c1ccccc1OCC(=O)Nc1ccc(I)cc1)C(=O)N(C)Cc1ccccc1`, the inhibition is 0.7%.

`CC(=O)c1cccc(-c2cnc3c(NC=O)cc(-c4ccc(N5CCN(C)CC5)cc4)cn23)c1`: the inhibition was -0.16%. The result for `CCN(CCO)C(=S)Nc1cc(C(=O)OC)ccc1C(=O)OC` reads 2.08%; that for `CCOC(=O)c1csc(NC(=O)C2CCCN(S(=O)(=O)c3ccc(Cl)s3)C2)n1` (stereo not drawn), 0.11%. As to `CC(C)(C)c1cc(=O)n2c(nc3ccccc32)[nH]1`, the inhibition is 0.39%.

Regarding `Cc1ccc(-n2c(SCC(=O)Nc3ccc(S(=O)(=O)Nc4nccs4)cc3)nnc2-c2ccccn2)cc1`, the inhibition was 2.8%. As for `CCCC(C(=O)OCCN(CC)CC)(c1ccccc1)c1ccccc1`, the figure is 0%; as for `CCOC(=O)C1CCN(C(=O)C(C)(C)NC(=O)Nc2ccc(F)c(F)c2)CC1`, 2.59%; as for `Cc1ccc(COC(=O)CN2C(=O)NC3(CCCC3)C2=O)cc1`, 42.5% (active). As for `Cc1cc(C(=O)NN=C/C=C/c2ccco2)n[nH]1`, the figure is 5.21%; as for `CC(C)(C)NC(=O)NC(=O)CN1CCC(Cc2ccccc2)CC1`, 38.1% (active); as for `Brc1ccc2nc(-c3ccccc3)c(Cc3ccccc3)n2c1`, 11%. As for `Cc1nc(SCC(=O)NC2CCCCC2C)c(C#N)c(C)c1C` (stereo not drawn), the figure is 3.02%; as for `CCOc1ccc(C(C)=O)cc1COC(=O)CN1C(=O)NC2(CCCC2)C1=O`, 2.29%. Turning to `Nc1ncnc2c1ncn2C1OC(CO)CC1O` (stereo not drawn), the inhibition is 60.9% (active). As for `COc1cccc(C(=O)NC(=O)Nc2nc(C)cc(C(F)(F)F)n2)c1`, the figure is 0.01%.

On to `CCCC1=Nc2cc(C(=O)NCc3ccco3)ccc2Sc2ccccc21`, for which the inhibition was 0.66%. As for `C[C@H](C(=O)N(C)c1ccccc1)[C@@H](O)c1ccc(Cl)cc1`, the figure is -0.97%. As for `O=C(CN1CCCCC1)NC(=O)Nc1ccccc1F`, the figure is -2.79%; as for `COc1ccc(C(=O)NNc2cc(C)nc(NNC(=O)c3ccc(OC)cc3)n2)cc1`, 20.7% (active); as for `Cc1ccc(S(=O)(=O)NCCSC(C)(C)C)cc1`, -0.21%.

As for `Cc1ccsc1-c1cc(C(=O)O)c2c(ccc3ccccc32)n1`, the inhibition is -2.73%. In the case of `O=C(CSc1nnc(-c2ccccc2)n1Cc1ccco1)Nc1ccccc1-c1ccccc1`, the inhibition was -1.14%. With `C=CCN1C(=O)[C@@H](CC(=O)NCCCCc2ccccc2)[C@]2(C(=O)OCC)CCCCC/C=C/12`, the inhibition is -1.86%. The result for `COC(=O)c1ccc(CNC(=O)C2CCC(=O)N(Cc3cccc(F)c3)C2)cc1` (stereo not drawn) reads 0.28%. The result for `Cc1cc([N+](=O)[O-])nn1Cc1ccc(F)cc1` reads 20.9% (active); that for `Cc1ccc(S(=O)(=O)n2cnc3ccccc32)c(C)c1`, 8.08%; that for `COc1cc2[nH]c(=S)n(CCN3CCCCC3C)c(=O)c2cc1OC` (stereo not drawn), 8.11%. The result for `CCc1cccc(OC2OC(CO)C(O)C(O)C2NC(C)=O)c1` (stereo not drawn) reads 1.52%. For the compound `CCC(=O)c1c(CC)c2n3c1=CC[C@H]3CC(Br)C=2` (stereo partly drawn), the inhibition is 1.95%. As for `COc1ccc(Cc2n[nH]c(=S)n2NC(=O)Nc2ccc(C)cc2)cc1`, the figure is -1.17%. The result for `Fc1cccc(Cc2c(-c3ccc(Cl)cc3)nc3ccc(Cl)cn23)c1` reads 26.5% (active).

Consider `OC(C#CCN1CCOCC1)(c1ccccc1)C1CCCCC1` (stereo not drawn), for which the inhibition was 1.93%. For `CC(=O)Nc1ccc(OC[C@@H](O)CN2CCC(C(O)(c3ccccc3)c3ccccc3)CC2)cc1`, the inhibition was 1.32%. As for `COc1ccc(Cn2cc(CN3[C@@H](CC(C)C)COc4cc(Br)ccc4S3(=O)=O)nn2)cc1`, the figure is -1.35%; as for `CCCCCCCCOC1OC(CO)C(O)C(O)C1NC(C)=O` (stereo not drawn), 0.97%. In the case of `O=C(OC12CCCN(C1)/C(=C/c1ccccc1)C2)c1ccco1` (stereo not drawn), the inhibition is 3.41%. As for `CN(C)CCNC(=O)c1ccc(Cl)c2cc3ccccc3nc12`, the figure is 30.7% (active); as for `COc1cccc(N(C)C(=O)[C@@H](C)[C@@H](O)c2ccc3ccccc3c2)c1`, -1.4%.

For the compound `O=[N+]([O-])c1ccc(COc2ccccc2CN2CCOCC2)cc1`, the inhibition was -1.96%. The result for `COc1ccc(Cl)cc1NC(=O)CCS(=O)(=O)c1ccc(Br)cc1` reads 45.2% (active). The result for `CC(C)(C)OC(=O)NCc1cc(F)ccc1/C=C/S(=O)(=O)NCCc1ccccc1` reads 0.11%.

Turning to `O=C(CSc1nc2ccccc2n1Cc1ccccc1Cl)N/N=C\c1c[nH]c2ccccc12`, the inhibition is -1.5%. Turning to `Cc1ccc(S(=O)(=O)NC(C)C(=O)NCc2ccc(Cl)cc2)cc1` (stereo not drawn), the inhibition is 0.66%. In the case of `CN[C@H]1C[C@H]2c3cc(N4CCOCC4)ccc3CCN2C[C@H]1[C@H](C)O`, the inhibition was -0.07%. As for `COC(=O)c1ccc2nc(-c3ccc(Cl)cc3)c(Cc3cccc(F)c3)n2c1`, the figure is 10.2%. The result for `Cc1cc(C)c(C#N)c(SCC(=O)NN2CC(=O)N(c3ccccc3F)CC2=O)n1` reads 1.74%; that for `COC(=O)[C@]12C[C@H](CC(=O)NCc3cccs3)C(=O)N(CCc3ccc(OC)c(OC)c3)C1=C[C@H](C(C)C)O[C@@H]2C1CC1`, -0.69%. The result for `Cc1cccc(C(=O)N2CCCC(Nc3ccc(C(C)C)cc3)C2)n1` (stereo not drawn) reads 22.3% (active); that for `CC(Cc1cccs1)NC(=O)c1cccc(Cl)c1` (stereo not drawn), -1.41%. With `Cc1cc(C)cc(NC(=O)N2CCC(N(C)CCC(C)C)CC2)c1`, the inhibition was 0.51%. As for `CC[C@@]1(C(=O)OC)N[C@H](CN(C)C(C)=O)[C@@H]2C(=O)N(C)C(=O)[C@@H]21`, the figure is 4.65%; as for `CC(C)C(=O)N1CCN(c2nc(-c3ccccc3)c3c(c2C#N)CC(C)(C)OC3)CC1`, -0.61%. For the compound `O=C(NCC1COc2ccccc2O1)c1ccc(NC(=O)c2cc(F)ccc2F)cc1` (stereo not drawn), the inhibition was -0.34%. As to `COc1ccc(CCNc2nc(-c3cccc(NC(C)=O)c3)cs2)cc1OC`, the inhibition is 63% (active). For the compound `COC(=O)[C@@]12CCCCC3=C1N(CCC3)C(=O)[C@H]2CC(=O)NCc1cccc2ccccc12`, the inhibition was -1.21%. On to `Cc1nn2c3ccccc3nc2n(C)c1=O`, for which the inhibition is 64.7% (active). Turning to `Cc1cc(C)cc(OCC(=O)NNC(=O)CCN2C(=O)c3ccccc3C2=O)c1`, the inhibition was -0.19%. The result for `O=C(Cn1cnc2ccccc21)N/N=C/c1ccco1` reads -2.46%; that for `COc1ccc(C2NC(=O)N(C)C(C)=C2[N+](=O)[O-])cc1` (stereo not drawn), 0.56%; that for `O=C1C=C(c2cccc(Cl)c2O)C[C@@H](c2ccc(F)cc2)C1`, 21% (active).

Regarding `Cc1cc(C)c(OCCN2CC(C)OC(C)C2)c(Br)c1` (stereo not drawn), the inhibition was 22.5% (active).

On to `O=C(O)CCCn1cc(NC(=O)COc2cccc(Cl)c2)cn1`, for which the inhibition was 5.22%. As to `O=C(CN1CCN(c2ccc(O)cc2)CC1)Nc1ccc(-c2ccccc2)cc1`, the inhibition is -0.69%. As for `O=C(CSCc1ccc(Br)cc1)Nc1ccc(S(=O)(=O)N2CCCCCC2)cc1`, the figure is -1.33%; as for `O=C(Nc1ccc(N2CCN(C(=O)c3cccs3)CC2)cc1)c1cccnc1Cl`, -0.07%; as for `COC(=O)[C@]12C[C@H](CC(=O)NCc3ccccc3)C(=O)N(Cc3ccccc3)C1=C[C@H](COCc1ccccc1)O[C@@H]2C`, 3.31%. As for `O=C(Nc1ccc(Cl)cc1)OCc1cc(-c2ccccc2)on1`, the figure is 2.42%. Turning to `Oc1c(CN2CCOCC2)ccc(CN2CCOCC2)c1O`, the inhibition is 25.4% (active).

Regarding `COc1ccc(C(=O)CSc2nnc(-c3cnccn3)n2-c2ccc(C)cc2)cc1`, the inhibition was 0.05%. As for `CCC(NC(=O)C1C2C=CC3(CN(Cc4ccccc4)C(=O)C13)O2)c1ccccc1` (stereo not drawn), the inhibition is 0.23%. Turning to `Cc1cc(=O)[nH]c(SCC(=O)Nc2ccc(F)cc2F)n1`, the inhibition was -1.2%.

In the case of `Nn1c(SCC(=O)N2c3ccccc3Sc3ccccc32)nnc1-c1n[nH]c2c1CCC2`, the inhibition is 2%. The result for `O=C(NCc1ccc(Cl)cc1)C1CCCN(c2nc3ccccc3o2)C1` (stereo not drawn) reads 2.81%; that for `Cc1ccc(S(=O)(=O)NCCC(=O)NNC(=O)C2COc3ccccc3O2)cc1` (stereo not drawn), -3.3%; that for `Cc1cc(C)cc(NC(=O)Cn2cnc3c(nnn3Cc3ccc(F)cc3)c2=O)c1`, 0.23%.

Turning to `C[N+](C)(C)CCNC(=O)c1c[nH]c2ccccc12`, the inhibition is 21.1% (active).

As for `CSc1nccc(NC(=O)c2ccc(C(C)(C)C)cc2)n1`, the inhibition was 5.85%.

With `Clc1ccc(-n2c(SC/C=C/c3ccccc3)nnc2-c2ccco2)cc1`, the inhibition is 0.89%. As for `Cc1cc(NS(=O)(=O)c2ccc(NC(=O)CSc3nnc(-c4ccc(C(C)(C)C)cc4)n3Cc3ccco3)cc2)nc(C)n1`, the inhibition is -1.86%. As for `COc1ccc(NC(=O)CSc2nnc(Cc3ccccc3)c(=O)n2N)cc1`, the figure is -3.2%.

The inhibition is the relative decrease from the control value, in per cent.
